Our source for the growth inhibition values is PubChem BioAssay (NCI).

Assay [1] can be described thus: NCI Yeast Anticancer Drug Screen. Data for the rad50 strain (AID 155).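 Also: 0% = growth of vehicle-only cultures of the same strain.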 To be noted: S. cerevisiae rad50 strain growth inhibition, active compounds read high; at 50.0 µM unless noted. The gist of the method: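 Vehicle-treated cultures provide the reference for the growth inhibition reported for compound-exposed, repair-deficient yeast.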
Assay [2] can be described thus: NCI Yeast Anticancer Drug Screen. Data for the mec2-1 strain (AID 157). To be noted: S. cerevisiae mec2-1 strain, active compounds read high; at 50.0 µM unless noted. In a few lines:
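Strain: mec2-1 (DNA repair/cell cycle alteration). Compound exposure, then growth measured; inhibition expressed relative to vehicle.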

Assay [3] in a line: NCI Yeast Anticancer Drug Screen. Data for the sgs1 mgt1 strain (AID 161).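 Also: 0% = growth of cultures given vehicle only.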 Conditions: S. cerevisiae sgs1 mgt1 strain, active compounds read high; at 50.0 µM unless noted. In a few lines: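 Inhibition of yeast growth, normalised to vehicle-treated controls, is reported for a strain bearing genetic alterations in DNA damage repair.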
A short description of assay [4]: NCI Yeast Anticancer Drug Screen. Data for the cln2 rad14 strain (AID 165).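 Also: 0% = growth equal to vehicle treated cultures.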 To be noted: S. cerevisiae cln2 rad14 strain, active compounds read high; at 50.0 µM unless noted. The gist of the method:
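Compounds are applied to the cln2 rad14 yeast strain, and growth is then compared with that of vehicle-treated cultures to give inhibition.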

Assay [5] in a line: NCI Yeast Anticancer Drug Screen. Data for the bub3 strain (AID 167). Conditions: S. cerevisiae bub3 mutant strain, active compounds read high; at 50.0 µM unless noted. In a few lines:
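Mutant yeast screening strain plus compound; vehicle-treated cultures serve as the 0% inhibition reference.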

The nature of assay [6]: NCI Yeast Anticancer Drug Screen. Data for the mlh1 rad18 strain (AID 175). To be noted: S. cerevisiae mlh1 rad18 strain growth inhibition, active compounds read high; at 50.0 µM unless noted. The gist of the method:
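Read-out is yeast growth inhibition, calculated against vehicle-only controls. The compound was applied to a strain engineered with DNA damage repair alterations.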

About 79,000 compounds went through this panel and 15% of them were active in at least one assay; those are over-represented in the sample as a whole. A number with no mark means an inactive call. Activity calls are given as the source filed them. Rule as the data show it: active = growth inhibition above about 70%; inactive = the rest.

For the compound `CCC(=O)C1(C)OC1C(C)CC(C)C1OC(=O)CC2(O)CC=C(C)C(O2)/C(C)=C/CCCC(OC2CC(OC(N)=O)C(O)C(C)O2)/C=C/C(C)C(O)C1C` (stereo not drawn), the growth inhibition is 78% (active) in assay [1]; 83.5% (active) in assay [2]; 82.5% (active) in assay [3]; 84.5% (active) in assay [4]; 85.2% (active) in assay [5]; 83.2% (active) in assay [6].

For the compound `CCC(O)C(C)(C)[N+](=O)[O-]` (stereo not drawn), the growth inhibition in assay [1] was 3.35%; in assay [2], -3.25%; in assay [3], -2.6%; in assay [4], -2.05%; in assay [5] it was -0.8%; in assay [6] it was 0.35%.

Take `O=C(Oc1cccc(O)c1)c1ccccc1`: the growth inhibition is -7.25% in assay [1]; 11% in assay [2]; -9.15% in assay [3]; -18.8% in assay [4]; 19.9% in assay [5]; -6.1% in assay [6].
